# Experimental data reported in PubChem BioAssay AID686979 (National Center for Advancing Translational Sciences (NCATS), 2013).
# Out of some 420,000 compounds screened, about 50,000 (12%) were called active. Not shown: some 26% with an inconclusive outcome. Many of the other results were omitted from the sample, so actives are more common in it than they were. Values without a mark were called inactive. Calls follow the shape of the dose curve; as a rule, active = well fitted inhibition curve with a large enough effect; inconclusive = small, poorly fitted or top-dose-only effect; inactive = flat fitted curve, though single readings scatter.
# Assay: qHTS for Inhibitors of human tyrosyl-DNA phosphodiesterase 1 (TDP1): qHTS in cells in presence of CPT; also: nearly all actives have a fitted effect of over 55% in size
# Details: chicken DT40 Tdp1-/-;hTDP1 cells + 20 nM CPT, ATP luminescence, 48 h; series mostly up to 46.2 µM; activity change, negative = growth inhibition: at the top concentration
# Outline: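 Chicken DT40 Tdp1-/- cells complemented with human TDP1, 400 cells/well, exposed to compounds plus 20 nM camptothecin for at least 48 h at 37 C; viability read as ATP content by CellTiter-Glo luminescence.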
# % is scaled to controls: 0 for no effect and ±100 for the full control effect; potency is read from the fitted curve at half-maximal effect.
Compound,Potency,"activity change, negative = growth inhibition [%]"
Cc1cccc(NC(=O)c2ccc(S(=O)(=O)N(C)CC3CCCO3)cc2)c1C (stereo not given),,-4.33
O=C(c1cnccn1)N1CCC2(CCCN(Cc3ccccc3)C2)CC1,inactive,
O=[N+]([O-])c1cccc(C=NN=Cc2ccccc2O)c1,,4.42
Cc1cc(C(=O)OC(C)C(=O)NC2CCCCC2C)c(C)o1 (stereo not given),,3.31
O=C1CCC(C(=O)OCC(=O)Nc2ccc(OC(F)F)cc2)=NN1,,3.87
CC(C)(CNC(=O)CNC(=O)C1CCCCC1)N1CCOCC1,,13
COc1ccc(N2CCN(c3cc(C)nc4nncn34)CC2)cc1,13 µM (active),
Cc1cccnc1C(NC(=O)C1CCN(Cc2ccc(Cl)c(Cl)c2)CC1)c1ccc(Cl)cc1 (stereo not given),3.26 µM (active),
CC(=O)c1cnc(SCCN2C(=O)c3ccccc3C2=O)nc1C,inactive,
CN(C(=O)c1cccc([N+](=O)[O-])c1)c1ccccc1C(=O)NCc1ccccc1,,2.21
O=C(Nc1cccc2c1CCCC2)c1ccc(F)cc1,,-20.1
CCN(CC)c1ccc(C2C(C(N)=O)=C(C)Nc3nc(SCc4ccccc4)nn32)cc1 (stereo not given),,-2.6
CCCCOc1ccc(C(=O)NCC(=O)OCC(=O)c2c(N)n(C)c(=O)n(C)c2=O)cc1,,14.1
CCN1CCN(CCCNC(=O)c2ccc3c(c2)sc2nc(-c4ccc(OC)cc4)cn23)CC1,0.92 µM (active),
CC1(C(=O)NCc2ccccc2)CSCC(=O)N1CCCn1ccnc1 (stereo not given),,15.7
Clc1ccc(CN2CCCCCC2)cc1Cl,,-1.23
CCOC(=O)NN1C(=O)c2ccccc2NC1c1ccccc1O (stereo not given),16.4 µM (active),
CC(C)(C)S(=O)(=O)c1ccccc1-c1noc(-c2ccccc2)c1C(N)=O,,14.1
COc1ccc(OC)c(C(=O)c2ccc(C(=O)O)cc2)c1,,-7.43
Cc1ccc(C(=O)CSc2nnc(Cn3nnc4ccccc43)n2C)cc1,,-21
CN(C)c1ccc(C2N(C)C(=O)c3ccccc3N2C)cc1 (stereo not given),,-15.1
CCOC(=O)C1=C(c2ccccc2)O/C(=C(/C(=O)OC)C(F)(F)F)S1,,-15.8
CC(=O)c1cc(-c2ccccc2)[nH]c1N1CCCC1,16.4 µM (active),
Oc1ccc2ccccc2c1N=Nc1nccs1,1.16 µM (active),
CCc1ccccc1NC(=O)/C(=C/c1ccccc1)c1ccccc1,20.6 µM (active),

Compound,Potency,"activity change, negative = growth inhibition [%]"
O=C1CC2(CCN(C(=O)COc3ccc(F)cc3)CC2)Oc2ccccc21,,-22.1
CCOC(=O)c1cccc(NS(=O)(=O)c2cc(-c3cnc(C)o3)ccc2OC)c1,10.3 µM (active),
Cc1nn(C)c(Cl)c1CN1CCC(Oc2ccc(C(=O)N3CCCC3)cc2)CC1,,-21.7
Cc1nnc(NC(=O)Cn2c(=O)sc3ccccc32)s1,,9.47
CCOc1ccc(CCNC(=O)COC(=O)CCS(=O)(=O)c2ccc(C)cc2)cc1OCC,,-9.18
CCC1(CC)NC(=O)N(CC(=O)OCC(=O)c2cc(C)c(C)cc2C)C1=O,,-17.4
OC(COc1ccc2ccccc2c1)Cn1cncn1 (stereo not given),,4.84
Cc1cc(N)n(-c2ccc(S(=O)(=O)N3CCCC3)cc2[N+](=O)[O-])n1,,-7.74
Cc1ccc(S(=O)(=O)N2C[C@H]3C(=O)C[C@@H](c4cccc5ccccc45)N(S(=O)(=O)c4ccc(C)cc4)[C@H]3C[C@H]2c2ccc(Cl)cc2)cc1,,1.73
Oc1ccc(/C=N/N(Cc2ccccc2)c2ccccc2)cc1,,22.5
Oc1ccccc1C=NC1CCCCC1N=Cc1ccccc1O (stereo not given),,-9.12
CCc1ccc(C2CC(=O)c3c([nH]c(C(=O)OCc4ccc(C)cc4)c3C)C2)cc1 (stereo not given),6.51 µM (active),
CCCC(=O)Nc1ccc2c(c1)nc1n2CCSC1,,-0.992
NS(=O)(=O)c1ccc(N2C(=O)C3C4CC(C(Br)C4Br)C3C2=O)cc1 (stereo not given),,-4.7
CCCNC(=O)c1onc(CSc2ccc(F)cc2)c1C(=O)NC(C)C,,-1.26
CCC1CCCCN1S(=O)(=O)c1ccc(NC(=O)c2cc(=O)c3ccccc3o2)cc1 (stereo not given),3.26 µM (active),
O=C(Nc1nc(-c2ccc(-c3ccccc3)cc2)cs1)c1cnccn1,,-2.66
NC(=O)Cn1nc([N+](=O)[O-])nc1Oc1ccc(Br)cc1,,-25.2
CN1CCN(C(=O)c2cnn(-c3ccccc3)c2NC(=O)c2ccc([N+](=O)[O-])cc2)CC1,,-6.48
CC(=O)Nc1ccc(NC(=O)CSc2nnnn2-c2ccccc2F)cc1,,-24.4
O=C(NCc1ccco1)/C(=C/c1ccco1)NC(=O)c1ccccc1,,-17
COC(=O)c1ccc2nc(-c3ccc(C)cc3)c(Cc3ccc(OC)cc3C)n2c1,23.1 µM (active),
O=C(COc1cccc2c1CCNC2=O)NC1CCCCC1,,-29.5
CC(Oc1ccc(F)cc1)C(=O)N1CCN(c2ncccn2)CC1 (stereo not given),,-7.25
COc1ccc(N2C(=O)CC(N3CCC(C(N)=O)CC3)C2=O)cc1 (stereo not given),,-10.4
